This note sets out measurements from PubChem BioAssay AID1347145 (National Center for Advancing Translational Sciences (NCATS), 2019).

Results filed as inconclusive are left out. A call without a number means that no potency is given here. Calls of active or inactive are those of the source. The call rests on the fitted dose curve; in most records, active means well fitted inhibition curve with a large enough effect; inconclusive means small, poorly fitted or top-dose-only effect; inactive means no such curve, though single readings can be large or run the other way.

Chain of N-terminal Xaa-Pro-Lys N-methyltransferase 1 (Homo sapiens) (Q9BV86 whole entry, looked up): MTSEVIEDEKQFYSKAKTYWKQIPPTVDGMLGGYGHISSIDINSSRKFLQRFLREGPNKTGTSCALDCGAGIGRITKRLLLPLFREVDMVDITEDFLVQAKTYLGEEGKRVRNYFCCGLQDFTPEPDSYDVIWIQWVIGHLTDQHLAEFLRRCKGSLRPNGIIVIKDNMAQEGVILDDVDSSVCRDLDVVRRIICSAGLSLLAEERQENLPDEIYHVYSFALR

The assay addresses N-terminal Xaa-Pro-Lys N-methyltransferase 1 (Homo sapiens) (UniProt Q9BV86). As to the kind of experiment: qHTS Assay for Inhibitors of N-terminal methyltransferase 1 (NTMT1): MTaseGlo Assay Confirmatory Screen, Round 1. To be noted: Recombinant NTMT1, MTase-Glo SAH luminescence; series mostly up to 57.1 µM. The gist of the method: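 Luminescence from MTase-Glo conversion of SAH to ATP measured activity after a 30 min RT reaction with 1 µM SPKRIA substrate, 100 µM SAM and 125 nM enzyme. Normalization used no-enzyme and DMSO controls, followed by Hill fitting.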
For orientation: Quantitative high-throughput screening tests each substance at several concentrations.
Regarding `OC[C@H]1O[C@@H](n2cnc3c(N[C@H]4C[C@H]5CC[C@@H]4C5)ncnc32)[C@H](O)[C@@H]1O`, the Potency result was “inactive”.
The same measure for `OC[C@H]1O[C@H](n2cnc3c(NC4CCCC4)nc(Cl)nc32)[C@@H](O)[C@@H]1O`: “inactive”; for `COc1cc2nc(N3CCCN(C)CC3)nc(NC3CCN(C)CC3)c2cc1OC`: “inactive”.
For the compound `CNc1ncnc2c1ncn2[C@@H]1O[C@H](CO)C(O)[C@H]1O` (some centres not stated), the Potency result is “inactive”.
In the case of `COc1cc2c(NC3CCN(CC4CCCCC4)CC3)nc(N3CCCCC3)nc2cc1OCCCN1CCCCC1`, the Potency entry was “inactive”.
For `Nc1ncnc2c1ncn2[C@H]1O[C@@H](CO)[C@@H](O)[C@H]1N`, the Potency result was “inactive”.
Turning to `C=C1O[C@@](CO)(n2cnc3c(N)ncnc32)[C@H](O)[C@@H]1O`, the Potency entry is “inactive”.
